Several values for one entry are separate records, joined by “and”; a condition that tells them apart may be missing. Identical values can stand only once. The panel holds about 83,000 compounds, 20% with a hit somewhere; the sample as a whole holds those more often.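 Compound tested at a single concentration for 48 hours in 96-well plates; a percent growth value below 10 was scored as active.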 Activity calls are given as the source filed them.
How the values were obtained:
Test in all cases: NCI-60 one-dose screen, 48 h (100 = growth as untreated, 0 = no growth, -100 = all killed)
[1] = tested on: HCT-15 colon; conditions: 10 µM unless noted
[2] = tested on: HT29 colon; conditions: 10 µM unless noted
[3] = tested on: SNB-75 CNS; conditions: 10 µM unless noted
[4] = tested on: SNB-19 CNS; conditions: 10 µM unless noted
[5] = tested on: U251 CNS; conditions: 10 µM unless noted
[6] = tested on: PC-3 prostate; conditions: 10 µM unless noted
[7] = tested on: SK-MEL-5 melanoma; conditions: 10 µM unless noted
[8] = tested on: UACC-62 melanoma
[9] = tested on: LOX IMVI melanoma; conditions: 10 µM unless noted
[10] = tested on: SK-MEL-28 melanoma; conditions: 10 µM unless noted
[11] = tested on: SK-MEL-2 melanoma; conditions: 10 µM unless noted
[12] = tested on: EKVX NSCLC; conditions: 10 µM unless noted
[13] = tested on: SN12C renal; conditions: 10 µM unless noted
[14] = tested on: UO-31 renal; conditions: 10 µM unless noted
[15] = tested on: TK-10 renal
[16] = tested on: ACHN renal; conditions: 10 µM unless noted
[17] = tested on: CAKI-1 renal; conditions: 10 µM unless noted
[18] = tested on: A498 renal; conditions: 10 µM unless noted
[19] = tested on: CCRF-CEM leukemia; conditions: 10 µM unless noted
[20] = tested on: MOLT-4 leukemia; conditions: 10 µM unless noted

Measured: growth

Oc1ccc(-c2nnc3c4[nH]ccc4ncn23)cc1
inactive: [1] 110% | [2] 98.3% | [3] 78.8% | [4] 98.9% | [5] 102% | [6] 94.3% | [7] 104% | [8]; 10 µM unless noted 95.2% | [9] 89.9% | [10] 102% | [11] 113% | [12] 93.6% | [13] 95.2% | [14] 76.3% | [15]; 10 µM unless noted 92.3% | [16] 87.9% | [17] 84.7% | [18] 74.4% | [19] 108% | [20] 93.3%

CCOC(=O)Cn1c(-c2nonc2NC(=O)c2ccccc2F)nc2ccccc21
inactive: [1] 29.2% | [2] 27.4% | [3] 70.1% | [4] 47.1% | [5] 28.1% | [6] 44.7% | [7] 32.4% | [8]; 10 µM unless noted 42.4% | [9] 10.3% | [10] 71.1% | [11] 78% | [12] 71.1% | [13] 57.9% | [14] 54.5% | [15]; 10 µM unless noted 66.1% | [16] 46.5% | [17] 25% | [18] 82.5% | [19] 42.3% | [20] 25%

Cc1cc(O)c2cc3c(O)c(O)ccc3cc2c1
active: [8]; 100 µM -27.7% and -63.9% | [15]; 100 µM -14.3% and -64.8%
inactive: [1] 113% | [2] 125% | [3] 127% | [4] 108% | [5] 108% | [6] 97.1% | [7] 94.8% | [8]; 10 µM 114% | [9] 112% | [11] 124% | [12] 106% | [13] 112% | [14] 102% | [15]; 10 µM 115% | [16] 106% | [17] 105% | [18] 103% | [19] 118% | [20] 105%

CCOC(=O)c1ccc2c(c1)[n+](=O)c(C(=O)c1ccc3ccccc3c1)c(C(F)(F)F)n2[O-]
active: [1] -96.1% | [2] -97.4% | [3] -100% | [4] -85.5% | [5] -100% | [6] -99.2% | [7] -100% | [8]; 10 µM unless noted -97.2% | [9] -97.5% | [10] -96.3% | [11] -83.5% | [12] -56.8% | [13] -99.2% | [14] -96% | [15]; 10 µM unless noted -89.7% | [16] -100% | [17] -93.8% | [18] -62.4%

COc1ccc(C(=O)O)cc1.[Ag]
active: [20] -52.5%
inactive: [1] 102% | [2] 103% | [3] 110% | [4] 106% | [5] 103% | [6] 77.1% | [7] 46.5% | [8]; 10 µM unless noted 108% | [9] 88.7% | [10] 110% | [11] 94.6% | [12] 108% | [13] 103% | [14] 91.2% | [15]; 10 µM unless noted 106% | [16] 103% | [17] 87.2% | [18] 96.5% | [19] 25.4%

CCOC(=O)Nc1ccc2nc(N3CCCCCC3)sc2c1
inactive: [1] 24.7% | [4] 33.6% | [5] 22.8% | [6] 25% | [7] 11.5% | [8]; 10 µM unless noted 26% | [9] 44.4% | [10] 42.6% | [11] 36.8% | [12] 59.9% | [13] 44.2% | [14] 39.2% | [15]; 10 µM unless noted 51.1% | [16] 61.9% | [17] 27.2% | [18] 54.7% | [19] 16.7%
active: [2] 6.49% | [3] -8.82%

COc1ccc(-c2cc(-c3cn(-c4cccc(Cl)c4)nc3-c3ccc(OC)cc3)[nH]c(=S)n2)cc1
inactive: [1] 95.4% | [2] 20.6% | [3] 102% | [4] 81.6% | [5] 72.6% | [6] 67.3% | [7] 88.5% | [8]; 10 µM unless noted 88% | [10] 95.5% | [11] 88.9% | [12] 90.4% | [13] 73.6% | [14] 84.7% | [15]; 10 µM unless noted 93.8% | [16] 80.5% | [17] 104% | [18] 69.3% | [19] 73.6% | [20] 42.4%
active: [9] 7.63%

Fc1cc(-c2cnc3nonc3n2)c(Cl)cc1Cl
inactive: [1] 51% | [2] 87.9% | [3] 99.9% | [4] 90.4% | [5] 109% | [6] 85.3% | [7] 98.3% | [8]; 10 µM unless noted 82.3% | [9] 101% | [10] 91.8% | [11] 102% | [12] 102% | [13] 91.8% | [15]; 10 µM unless noted 72.4% | [16] 18.1% | [17] 85% | [18] 95.7% | [20] 20.2%
active: [14] -28.3% | [19] -12.7%

CNC(=O)c1c(NC(=O)c2ccc(C(C)C)cc2)sc2c1CCC(=O)C2
active: [1] -40.7% | [2] 3.51% | [3] -11.9% | [4] 8.7% | [5] -20.2% | [6] -40% | [7] -71.4% | [8]; 10 µM unless noted -54.7% | [9] 1.13% | [10] -32.1% | [11] -6.19% | [12] -4.35% | [13] -10.8% | [14] -99.6% | [16] -90.2% | [17] -9.28% | [18] -19.7% | [19] 1.96%
inactive: [15]; 10 µM unless noted 28.7%

C=C1C(=O)O[C@H]2[C@H]1CC/C(COC(=O)N[C@@H](Cc1c[nH]c3ccccc13)C(=O)OC)=C\CC[C@@]1(C)O[C@@H]21
inactive: [3] 68.7% | [4] 66.8% | [5] 25.3% | [6] 33.3% | [7] 21.8% | [8]; 10 µM unless noted 27.8% | [11] 41.3% | [12] 55.4% | [13] 33.4% | [14] 41.3% | [17] 29.7% | [18] 91.9%
active: [1] -12.1% | [2] -29.5% | [9] -38.5% | [10] 6.71% | [15]; 10 µM unless noted -23.2% | [16] 7.04% | [19] -12.3% | [20] -13.2%

CS(=O)(=O)c1ccc(C(=O)N/N=C/c2cccc3ccccc23)cc1
inactive: [1] 49.8% | [2] 49.5% | [3] 89.7% | [4] 79.8% | [5] 76.3% | [6] 78.8% | [7] 67.2% | [8]; 10 µM unless noted 61.6% | [9] 72.4% | [10] 89.4% | [11] 47.7% | [12] 87.4% | [13] 87.4% | [14] 78.5% | [15]; 10 µM unless noted 85.1% | [16] 98.5% | [17] 67.2% | [18] 69.1% | [19] 77.6% | [20] 46.8%

O=S(=O)(Cc1ccc(Cl)cc1Cl)c1ccc(Cl)cc1
active: [2] 9.72%
inactive: [1] 31.8% | [3] 18.8% | [4] 44% | [5] 25.8% | [6] 31.1% | [7] 39.8% | [8]; 10 µM unless noted 44.6% | [9] 15.7% | [10] 65.9% | [11] 31.1% | [12] 63.4% | [13] 49.4% | [14] 46.2% | [15]; 10 µM unless noted 32.6% | [16] 55.7% | [17] 38.1% | [18] 42.5% | [19] 10.8% | [20] 33.3%

CCCCCCCCCCCC1=NC(C)(C)CN1CCO
active: [2] -25.2% | [8]; 10 µM unless noted -14.3% | [9] 6.59%
inactive: [1] 18% | [3] 65.2% | [4] 100% | [5] 21.8% | [6] 42.5% | [7] 58.9% | [10] 68.5% | [11] 87.8% | [12] 68.7% | [13] 72.6% | [14] 68.3% | [15]; 10 µM unless noted 92.6% | [16] 78.2% | [17] 75% | [18] 95.4% | [19] 23.5%

O=C1NN(C(=O)c2ccccc2)C(c2ccc(Cl)c(Cl)c2)=C/C1=C\c1ccccc1[N+](=O)[O-]
inactive: [3] 25.1% [6.75 µM] | [4] 24.3% [6.75 µM] | [5] 14.7% [6.75 µM] | [10] 27.8% [6.75 µM] | [11] 10.9% [6.75 µM] | [12] 32% [6.75 µM] | [13] 30.7% [6.75 µM] | [15]; 10 µM unless noted 42.1% [6.75 µM] | [16] 24% [6.75 µM] | [17] 24.1% [6.75 µM] | [19] 17.4% [6.75 µM]
active: [1] -28.1% [6.75 µM] | [2] 4.99% [6.75 µM] | [6] 9.01% [6.75 µM] | [7] -65.4% [6.75 µM] | [8]; 10 µM unless noted -69% [6.75 µM] | [9] -45.5% [6.75 µM] | [14] -3.12% [6.75 µM] | [18] -10.9% [6.75 µM]

CCN(CC)c1ccc(/C=C2/NC(=O)NC2=O)cc1
inactive: [1] 36.6% | [2] 16.5% | [3] 59.1% | [4] 61.1% | [5] 44.7% | [6] 65.8% | [8]; 10 µM unless noted 11.7% | [9] 46.4% | [10] 66.6% | [13] 55.9% | [14] 53.5% | [15]; 10 µM unless noted 49.5% | [16] 71.4% | [17] 39% | [18] 23.8%
active: [7] -7.83% | [11] 8.13% | [12] 1.53%

CCCCCCCCCCCCCCCC1=NC(C)(C)CN1C(C)C
active: [1] -63.5% | [2] -50% | [3] -13.4% | [5] -67% | [6] -41.4% | [7] -86.1% | [8]; 10 µM unless noted -75.5% | [9] -79.4% | [10] -80% | [11] -67.9% | [12] 5.51% | [13] -36.3% | [14] -57.5% | [15]; 10 µM unless noted -74.2% | [16] -58.3% | [17] -45.4% | [19] -56.3% | [20] -59.8%
inactive: [4] 42.6% | [18] 63.4%
